Screening results as filed in PubChem BioAssay.
Pf Dd2 inh = blocks in vitro growth of P. falciparum Dd2; P. falciparum Dd2 growth, SYBR Green, 72 h; Potency, µM (doses to about 28.9 µM), most hits filed as inhibitors; actives 4.3% (n = 120,000); AID 1347417; active = well fitted inhibition curve with a large enough effect; also: nearly all actives have a fitted effect of over 65% in size
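Readout: SYBR Green fluorescence, 485 nm excitation, 535 nm emission, after ~16 h lysis at 37C. Before that, Dd2-infected red cells (2.5% hematocrit) grew 72 h with compound, 29 uM top final concentration.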
Large screens that a line does not name were inactive. This is one part of a sample in which hits are shown more often than they occur.

Cc1ncc(CN2CCC(C3(c4cccnc4)NC(=O)NC3=O)CC2)[nH]1 (stereo not drawn)	none
CC1=C[C@@H](CN)[C@H](C(C)C)C[C@H]1Cc1nc2ccc(Cl)cc2[nH]1	Pf Dd2 inh 11µM
CCC(=O)N1[C@H]2CC[C@@H]1c1cnc(-c3ccc(F)cc3)nc1C2	none
CC(C)N1CC2CCC(C1)N2CC1CCCC1	none
CC(C)NC(=O)N1C[C@@H](Oc2cccnc2)C[C@H]1C(=O)N1CCCC1	none
COc1ccc(-c2nnc([C@H]3CCN(S(C)(=O)=O)C3)o2)cc1	none
Cc1ccc(NC(=O)CN2C(=O)NC3(CCC(C)CC3)C2=O)cc1 (stereo not drawn)	none
COc1cccc([C@@H]2CCN(Cc3cn[nH]c3C(=O)O)C[C@H]2O)c1	none
Cc1cc(C)nc(NC(=NCCc2c[nH]c3ccc(Cl)cc23)NC(=O)c2ccccc2C)n1	none
CC(C)NC(=O)CCC[C@@H]1[C@H]2CCCN3CCC[C@@H](CN1Cc1cccnc1)[C@@H]23	none
Cc1cccc(NC(=O)c2ccc(Cn3nc(N4CCN(c5ccccc5)CC4)ccc3=O)o2)c1C	Pf Dd2 inh 11.2µM
CCN1C(=O)C2(CCN(C(=O)N(C)C)CC2)c2ccccc21	none
COc1ccccc1-c1noc(-c2nc(C)no2)n1	none
CC(C)c1ccc(NC(=O)C2CCN(C(=O)c3ccc(F)cc3)CC2)cc1	none
CCCNC(=O)OC[C@H]1C[C@@H]2CCN1C[C@@H]2c1cc(C(CC)CC)nc(-c2ccncc2)n1	Pf Dd2 inh 1.41µM
COc1ccc(CC(=O)N2CCC3(CC2)N(C)C(=O)CS3(=O)=O)cc1Cl	none
CC(C)c1nc2c(c(-c3ccc(O)cc3)n1)CN(C(=O)C1CCCC1)CC2	none
Cc1ccc(C)c(Nc2nnc(-c3ccc(C)c(S(=O)(=O)N4CCN(C)CC4)c3)c3ccccc23)c1	none
O=C(c1cnccn1)N1CCCC(n2cc(-c3nc(-c4ccccc4)no3)nn2)C1 (stereo not drawn)	none
COc1ccccc1C(=O)N1CCC2(CC1)c1nccn1-c1ccccc1CN2C	none
CCC(CC)c1cc([C@H]2CN3CC[C@H]2C[C@@H]3COC(=O)Nc2ccc(C(C)(C)C)cc2)nc(-c2ccncc2)n1	Pf Dd2 inh 1.26µM
COc1ccc(C(=O)N2CCn3c(nnc3[C@@H]3C[C@@H](O)CN3Cc3ccccc3)C2)cn1	none
Cn1nc(-c2cccs2)cc1[C@H]1CN2CC[C@H]1C[C@@H]2CNS(=O)(=O)c1ccccc1	none
COc1ccc(F)c(CN2CCCC(O)(CN3CCC(CO)CC3)C2=O)c1 (stereo not drawn)	none
Cc1nc2c(C(=O)NCCc3ccc(Cl)cc3)cnn2c(C)c1Cc1ccc(F)cc1	none
CN(C)CC1(O)CCCN(Cc2c(Cl)cncc2Cl)C1 (stereo not drawn)	none
Cc1cccc(C)c1OCC(=O)NCC1(N(C)C)CCCCC1	none
O=C(C1CCC1)N1[C@H]2CC[C@@H]1c1cnc(-c3ccc(F)cc3)nc1C2	Pf Dd2 inh 13µM
O=C(c1cc(F)ccc1Cl)N1CCC(Cc2nc(-c3ccc(F)cc3)no2)CC1	none
COc1ccccc1-c1nnc([C@H]2CCN(Cc3cccnc3)C2)o1	Pf Dd2 inh 12.6µM
COc1ccc(C(=O)N2C[C@@H]3C[C@H](C2)c2ccc(NC(=O)Nc4cccc(C#N)c4)c(=O)n2C3)cc1	none
CC(C)CN1CCCC(COc2ccccc2C(=O)NC2CC2)C1 (stereo not drawn)	none
CCn1ccc(C(=O)N2CCC(c3n[nH]c(=O)n3-c3ccc(C)cc3)CC2)n1	none
CCCC(=O)N1CCC2(CC1)C(=O)N(CC)c1ccccc12	none
O=C(CCC1CCCN(Cc2cccnc2)C1)Nc1ccccc1F (stereo not drawn)	none
COCc1cn(C[C@H]2C[C@@H](NCc3cccnc3)[C@H](O)[C@@H]2O)nn1	none
CNCC(=O)N1CCCC(N2CCN(c3ccc(OC)cc3)CC2)C1 (stereo not drawn)	none
COc1ccc(C(=O)NC2CCN(c3cc(C(F)(F)F)nc(C)n3)CC2)c(C)c1	none
O=C1CCN(C(=O)c2ccccc2)CCCC(C(=O)Nc2ccccc2CCc2ccncc2)CCN1 (stereo not drawn)	none
O=C1NC(=NC2CCCCC2)C2(CCN([S+](=O)([O-])c3ccccc3)CC2)N1c1cc(F)cc(F)c1	none
COc1ccc2c(c1)C1(CCN(S(=O)(=O)c3cccc(Cl)c3)C1)C(=O)N2C (stereo not drawn)	Pf Dd2 inh 11µM
Cc1cccc(NC(=O)Cn2nc3n(c2=O)CCCCC3)c1	none
O=C(c1ccc(Cl)cc1)N1C[C@@H](F)[C@@H](OCc2nc3ccccc3[nH]2)C1	none
CCN(CC)C(=O)c1ccc(Nc2nnc(-c3ccc(C)c(S(=O)(=O)NC)c3)c3ccccc23)cc1	Pf Dd2 inh 3.16µM
Cc1ccc(S(=O)(=O)NC[C@H]2O[C@@H](CO)[C@@H](O)[C@H]2N2CCN(c3ncccn3)CC2)cc1	none
COc1ccccc1CCC(=O)Nc1ccc(-c2nnc3n2CCCC3)cc1	none
Cc1cc2cc(-c3c(C)noc3C)nc(Nc3ccc(Cl)cc3)c2o1	none
CCCC(=O)N1CCC2(CC1)N(c1ccccc1)C(=O)CS2(=O)=O	none
CCOc1ccc(C(=O)Nc2ccc(S(=O)(=O)Nc3nc(C)cc(C)n3)cc2)cc1OC	none
COc1ccc2[nH]c(C(=O)N(CC3CC3)CC3CCCO3)c(C)c2c1 (stereo not drawn)	none
O=[S+]1([O-])NCC2(CCN(CC3CCCC3)C2)Oc2ncccc21 (stereo not drawn)	Pf Dd2 inh 13µM
Cc1ccc(C(C)C)c(OCC(=O)NCC2(N(C)C)CCCCC2)c1	Pf Dd2 inh 2.82µM
COC1CCCN(Cc2cn(-c3ccc(F)cc3)nc2-c2ccccc2Cl)C1 (stereo not drawn)	Pf Dd2 inh 13µM
COCC1CN(C(C)=O)CC12CCN(Cc1cccc(C(F)(F)F)c1)CC2 (stereo not drawn)	none
Cc1cc(F)ccc1NC(=O)Cn1nc(N2CCN(c3ccccc3)CC2)ccc1=O	none
c1ccc(-c2ccc(CN3CCCC3)cc2)c(CN2CCOCC2)c1	Pf Dd2 inh 8.9µM
O=C(CCn1cnnn1)N1CCCC(CCc2cccc(C(F)(F)F)c2)C1 (stereo not drawn)	none
COc1ccc(-c2nnc([C@H]3CCN(S(=O)(=O)Cc4ccccc4)C3)o2)cc1	Pf Dd2 inh 10µM
COc1ccc(OC)c(CN2CCC3(CC2)OCCN(Cc2ccccc2)C3=O)c1	none
CC(C)n1cnnc1-c1nn(C)c2c1CN(C(=O)Cc1c[nH]c3ccccc13)CC2	Pf Dd2 inh 8.9µM
Cc1ccc(CN2CCC3(CC2)CCN(C2CCOCC2)CC3CO)s1 (stereo not drawn)	none
COc1ccccc1-c1cc([C@H]2CN3CC[C@H]2C[C@@H]3COC(=O)Nc2ccccc2)nc(C)n1	none
COc1ccc(C(=O)Nc2ccc(-c3nnc4n3CCCCC4)cc2)cc1	none
Cc1ccc(F)cc1NC(=O)c1ccc(Cn2nc(N3CCN(c4ccccc4)CC3)ccc2=O)o1	Pf Dd2 inh 11.2µM
CCOc1ccc(Nc2nc(C)c(NC(=O)c3cccc(OC)c3)c(Nc3ccc(OCC)cc3)n2)cc1	none
COCC[C@]1(O)CCN(C(=O)c2ccc(OCC(N)=O)cc2)C[C@H]1C	none
